Calls of active or inactive are those of the source. Rule for the calls: active = hit-call score of the fitted dose curve at least 0.9, where 1 is the maximum; inactive = score below 0.9.

For the experiment, the target named is Nuclear respiratory factor 1 (Homo sapiens) (UniProt Q16656). Briefly: ATG_NRF1_CIS: Attagene CIS-FACTORIAL HepG2 Assay for human Nuclear Respiratory Factor 1 (NRF1) Orphan Gene (AID 2282987). To be noted: HepG2 NRF1 cis-element reporter, Attagene multiplex; actives raise or lower the signal. On the procedure: ATG_CIS is a cell-based, multiplexed-readout assay that uses HepG2, a human liver cell line, with measurements taken at 24 hours after chemical dosing in a 24-well plate.ATG_NRF1_CIS is one of 52 assay component(s) measured or calculated from the ATG_CIS assay. It is designed to make measurements of mRNA induction, a form of inducible reporter, as detected with fluorescence intensity signals by Reverse transcription polymerase chain reaction (RT-PCR) and Capillary electrophoresis technology.Data from the assay component ATG_NRF1_CIS was analyzed into 1 assay endpoint. This assay endpoint, ATG_NRF1_CIS, was analyzed with bidirectional fitting relative to DMSO as the negative control and baseline of activity. Using a type of inducible reporter, measures of mRNA for gain or loss-of-signal activity can be used to understand the reporter gene at the transcription factor-level as they relate to the gene NRF1. Furthermore, this assay endpoint can be referred to as a primary readout, because this assay has produced multiple assay endpoints where this one serves a reporter gene function. To generalize the intended target to other relatable targets, this assay endpoint is annotated to the dna binding intended target family, where the subfamily is nuclear respiratory factors.
Sequence of Nuclear respiratory factor 1 (Homo sapiens) (Q16656 whole entry, looked up): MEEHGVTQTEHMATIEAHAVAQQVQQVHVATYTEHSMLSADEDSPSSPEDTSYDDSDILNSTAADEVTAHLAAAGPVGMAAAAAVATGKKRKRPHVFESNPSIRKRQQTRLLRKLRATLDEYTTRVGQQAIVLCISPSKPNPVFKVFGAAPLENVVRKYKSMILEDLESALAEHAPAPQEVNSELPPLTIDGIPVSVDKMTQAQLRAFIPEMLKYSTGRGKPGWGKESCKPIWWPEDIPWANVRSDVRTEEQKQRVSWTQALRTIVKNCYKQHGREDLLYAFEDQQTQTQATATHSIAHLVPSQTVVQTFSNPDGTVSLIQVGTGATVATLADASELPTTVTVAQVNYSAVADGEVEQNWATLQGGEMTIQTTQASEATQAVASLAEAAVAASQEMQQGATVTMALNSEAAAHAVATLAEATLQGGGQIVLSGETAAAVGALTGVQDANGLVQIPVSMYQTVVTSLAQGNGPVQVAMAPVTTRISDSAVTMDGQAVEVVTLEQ
Human liver HepG2 cells are transiently transfected with multiple reporter transcription units (MRTUs) in 6-well plates using FuGene 6 reagent (Roche; 3 ml FuGene/1 mg DNA). The MRTU constructs are regulated by a cis-regulating element (promoter). […] A major difference between the CIS and TRANS system is that in CIS activities of endogenous TFs are measured, whereas the TRANS assay evaluates changes in activities of exogenous, chimeric NR-Gal4 proteins. […] At the end of 24 hour incubation, total RNA was isolated using TriZol reagent (Invitrogen). The isolated RNA is then reverse-transcribed using oligo(dT) primer and Mo-MLV reverse transcriptase (Invitrogen) with DNAse I (Ambion) treatment for 30 min. The one-tenth of the produced cDNA was amplified by PCR using Taq DNA polymerase (Invitrogen) and two reporter sequence-specific primers. The PCR products were fluorescently labeled by primer extension with 6-arboxyfluorescein (6-FAM) 5'-labeled reporter sequence-specific primer (2 min at 95 C, 20 s at 68 C and 10 min at 72 C) and these products were digested with 5U of HpaI (New England Biolabs) for 2h at 37 C. The fragments were purified using Qiaquick PCR columns (Qiagen), analyzed on an ABI 3130xL genetic analyzer (Applied Biosystems) with peak positions identified by using a set of X-rhodamine (ROX)-labeled MapMarker1000 molecular weight standards (BioVentures). The raw capillary electrophoresis data was processed using Attagraph software (Attagene).
With `O=C1c2ccccc2C(=O)C1C(=O)C(c1ccccc1)c1ccc(Cl)cc1` (stereo not given), the molecule was classed as inactive. `CCCCCCCCCCBr`: the molecule was called inactive. As to `O=C(O)C1(c2ccc3c(c2)OC[C@H](Cc2ccc(-c4ccccc4)cc2)[C@H]3O)CCCC1`, the result was inactive.

Consider `C#C[C@]1(O)CC[C@H]2[C@@H]3CCC4=CC(=O)CC[C@]4(C)[C@H]3CC[C@@]21C`, for which the call was inactive.

Take `CCOP(=O)(OCC)SCCSCC`: the call was inactive.

For `BrCc1ccc(Br)cc1`, the outcome was inactive. With `OC[C@@H](O)[C@H]1O[C@@H]2O[C@H](C(Cl)(Cl)Cl)O[C@@H]2[C@H]1O` the entry was “inactive”. In the case of `CN(C)C(=S)S`, the result was inactive.

Take `Nc1ccc(Br)cc1`: the result was inactive.

On to `CCCCOC(=O)COC(=O)c1ccccc1C(=O)OCCCC`, for which the molecule was called inactive. Regarding `OC[P+](CO)(CO)CO`, the molecule was called inactive. As to `COC(=O)Nc1cccc(OC(=O)Nc2cccc(C)c2)c1`, the molecule was classed as inactive. Consider `Cc1cc(Cl)ccc1N`, for which the outcome was inactive. On to `O=C(CBr)c1ccc(O)cc1`, for which the outcome was inactive.

For the molecule `CC(C)CP(=S)(S)CC(C)C`, the call was inactive. `O=S(=O)(C(Cl)(Cl)Cl)C(Cl)(Cl)Cl`: the call was inactive. With `CC(C)O.CC(C)O.OCCN(CCO)CCO.OCCN(CCO)CCO.[Ti]` the entry was “inactive”; with `CNC(=O)CSP(=O)(OC)OC`, “inactive”.

As for `CC(C)(C1CCC(O)CC1)C1CCC(O)CC1` (stereo not given), the molecule was classed as inactive. With `N#Cc1ccccc1Cl`, the result was inactive.

Take `CNC(=O)N(C)c1nc2ccccc2s1`: the outcome was inactive. With `O=C1C[C@@H]2OCC=C3CN4CC[C@]56c7ccccc7N1[C@H]5[C@H]2[C@H]3C[C@H]46` the entry was “inactive”; with `O=S(=O)(Oc1ccc(Cl)cc1)c1ccc(Cl)cc1`, “inactive”. Take `Oc1cccc(-c2ccccc2)c1`: the outcome was inactive.

Regarding `N#Cc1ccncc1`, the result was inactive. As to `NC(=O)CCl`, the call was inactive. Turning to `c1ccc2sc(SNC3CCCCC3)nc2c1`, the outcome was inactive. As to `O=C(Nc1ccc(Br)cc1)c1cc(Br)cc(Br)c1O`, the molecule was called inactive. Take `CCOC(=O)C(SP(=S)(OC)OC)c1ccccc1` (stereo not given): the result was inactive. With `CCCCS(=O)(=O)Cl`, the result was inactive. As to `O=C/C(Cl)=C(/Cl)C(=O)O`, the molecule was classed as inactive.

As to `c1ccc2c(c1)Oc1ccccc1O2`, the call was inactive.

`CN(C)c1ccc(N=O)cc1`: the result was inactive. With `O=S(=O)(c1ccc(Cl)cc1)c1cc(Cl)c(Cl)cc1Cl`, the result was inactive. `Brc1c(Br)c(Br)c(Oc2c(Br)c(Br)c(Br)c(Br)c2Br)c(Br)c1Br`: the molecule was classed as inactive. As for `CCOP(=S)(OCC)Oc1ccc(Cl)cc1Cl`, the entry is “inactive”; as for `CC(C)[N+](=O)[O-]`, “inactive”; as for `CC(C)(C#N)N=NC(C)(C)C#N`, “inactive”. For the molecule `CC(C)=CC1C(C(=O)OCc2cccc(Oc3ccccc3)c2)C1(C)C` (stereo not given), the molecule was classed as inactive. Turning to `CCC[N+](CCC)(CCC)CCC`, the call was inactive.

Source of the values: PubChem BioAssay (EPA / NIEHS).
